# Screening data from PubChem BioAssay.
# JMJD2A Tudor inh = inhibitors of human JMJD2A Tudor domain | O75164 | AlphaScreen JMJD2A-Tudor / H3K4me3 peptide binding | Potency, µM (highest dose often 114 µM), most hits filed as inhibitors | 390,000 compounds, 4.4% hits | AID 504339; also: nearly all actives have a fitted effect of over 50% in size
# PLK1 PBD inh = PLK1 (human) polo-box domain binding inhibition; P53350; Plk1 PBD binding of FITC phosphopeptide, fluorescence polarization; Potency, µM, usual class: inhibitors; 360,000 compounds, 2.8% hits; AID 720504; also: series mostly up to about 57 µM; nearly all actives have a fitted effect of over 65% in size
# HP1b binding inh = HP1-beta chromodomain-methylated histone interaction inhibition; AID 540317; Potency, µM (titrated, usually from 114 µM), actives largely listed as inhibitors; AlphaScreen HP1-beta / biotin-H3K9me3 peptide binding; P83916; 390,000 compounds, 0.56% hits; also: nearly all actives have a fitted effect of over 70% in size
#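 HP1-beta protein (50 nM final) preincubated 30 min at room temperature with biotinylated H3(1-18)K9me3 peptide (50 nM) in PBS pH 7.4, 0.01% Tween-20, then compound added for 30 min. AlphaScreen streptavidin donor/nickel chelate acceptor beads (10 ug/mL final), 30 min dark, luminescence read.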
# Sfp inh = Sfp phosphopantetheinyl transferase inhibition | 310,000 compounds, 3.5% hits | AID 1490 | Potency, µM, hits mostly inhibitors | Biochemical Sfp PPTase activity, qHTS;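 also: the enzyme is Sfp with the accession as filed and its product quenches rhodamine fluorescence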
#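 After 15 min at room temperature with compound, 15 nM Sfp received 5 uM rhodamine-CoA plus 12.5 uM BHQ-2-ybbR (50 mM Hepes pH 7.6, 10 mM MgCl2). Rate came from the fluorescence difference over 30 min, ex 525/em 598 nm.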
# BAZ2B block = blocks human BAZ2B; AID 504333; AlphaScreen BAZ2B-H3K14Ac peptide displacement; 360,000 compounds, 4.4% hits; Potency, µM (highest dose often 114 µM), usual class: inhibitors; Q9UIF8; also: nearly all actives have a fitted effect of over 60% in size
# Target sequence (Q9UIF8 whole entry, looked up): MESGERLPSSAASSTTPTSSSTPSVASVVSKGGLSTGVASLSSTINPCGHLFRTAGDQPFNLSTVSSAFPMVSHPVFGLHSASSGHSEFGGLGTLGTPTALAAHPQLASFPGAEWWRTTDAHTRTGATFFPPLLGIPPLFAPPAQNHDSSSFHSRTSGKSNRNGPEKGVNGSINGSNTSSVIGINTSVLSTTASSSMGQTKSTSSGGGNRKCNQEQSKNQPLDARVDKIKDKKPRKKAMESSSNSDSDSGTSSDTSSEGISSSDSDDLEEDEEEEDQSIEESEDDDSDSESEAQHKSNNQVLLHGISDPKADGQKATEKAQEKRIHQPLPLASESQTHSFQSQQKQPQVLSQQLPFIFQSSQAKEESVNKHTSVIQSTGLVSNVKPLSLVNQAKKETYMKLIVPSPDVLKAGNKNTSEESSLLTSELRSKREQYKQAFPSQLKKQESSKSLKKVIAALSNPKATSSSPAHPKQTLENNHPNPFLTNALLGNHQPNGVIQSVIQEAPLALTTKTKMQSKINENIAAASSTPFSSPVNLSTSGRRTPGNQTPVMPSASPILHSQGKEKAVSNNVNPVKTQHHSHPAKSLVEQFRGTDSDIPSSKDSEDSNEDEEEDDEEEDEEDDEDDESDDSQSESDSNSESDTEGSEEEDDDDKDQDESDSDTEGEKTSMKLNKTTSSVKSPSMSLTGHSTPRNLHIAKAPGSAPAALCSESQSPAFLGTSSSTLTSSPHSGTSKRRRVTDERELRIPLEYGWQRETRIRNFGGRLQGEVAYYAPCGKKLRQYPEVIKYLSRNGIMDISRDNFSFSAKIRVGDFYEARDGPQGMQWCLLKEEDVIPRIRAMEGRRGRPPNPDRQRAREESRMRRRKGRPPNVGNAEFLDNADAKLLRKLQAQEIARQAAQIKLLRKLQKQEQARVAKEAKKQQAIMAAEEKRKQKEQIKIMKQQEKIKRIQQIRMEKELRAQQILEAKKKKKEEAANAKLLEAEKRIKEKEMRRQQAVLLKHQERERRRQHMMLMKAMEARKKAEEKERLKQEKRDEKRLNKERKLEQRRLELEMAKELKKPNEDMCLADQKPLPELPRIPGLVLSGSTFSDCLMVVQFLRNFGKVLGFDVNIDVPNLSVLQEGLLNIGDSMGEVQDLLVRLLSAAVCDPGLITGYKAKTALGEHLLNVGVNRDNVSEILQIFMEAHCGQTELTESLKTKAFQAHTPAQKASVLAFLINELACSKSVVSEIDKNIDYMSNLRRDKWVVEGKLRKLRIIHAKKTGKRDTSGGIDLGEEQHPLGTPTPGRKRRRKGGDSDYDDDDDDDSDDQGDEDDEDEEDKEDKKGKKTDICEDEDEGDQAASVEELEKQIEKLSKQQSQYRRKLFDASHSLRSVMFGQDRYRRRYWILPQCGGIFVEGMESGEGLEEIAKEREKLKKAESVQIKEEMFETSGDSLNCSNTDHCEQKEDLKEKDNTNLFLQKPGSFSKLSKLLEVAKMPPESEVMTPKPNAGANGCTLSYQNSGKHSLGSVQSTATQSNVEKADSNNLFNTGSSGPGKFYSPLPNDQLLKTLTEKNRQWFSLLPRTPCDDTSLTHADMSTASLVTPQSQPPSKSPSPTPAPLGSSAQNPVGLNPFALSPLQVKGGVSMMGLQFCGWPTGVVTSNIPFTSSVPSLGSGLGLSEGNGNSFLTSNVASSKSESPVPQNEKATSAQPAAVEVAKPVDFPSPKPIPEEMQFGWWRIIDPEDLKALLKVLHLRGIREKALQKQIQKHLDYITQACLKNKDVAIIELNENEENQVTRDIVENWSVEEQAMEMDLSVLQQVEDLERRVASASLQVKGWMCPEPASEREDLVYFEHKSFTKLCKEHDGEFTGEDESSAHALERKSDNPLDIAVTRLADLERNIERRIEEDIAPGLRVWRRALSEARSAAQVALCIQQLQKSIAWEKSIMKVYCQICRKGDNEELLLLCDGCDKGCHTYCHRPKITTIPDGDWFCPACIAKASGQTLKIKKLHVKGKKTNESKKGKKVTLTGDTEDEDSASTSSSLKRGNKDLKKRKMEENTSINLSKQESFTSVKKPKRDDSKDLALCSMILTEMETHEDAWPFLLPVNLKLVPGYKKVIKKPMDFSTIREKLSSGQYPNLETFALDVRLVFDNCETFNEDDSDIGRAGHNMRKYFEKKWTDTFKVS
#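 Complex of BAZ2B and biotin-H3K14Ac (50 nM apiece) forms over 30 min at RT, then faces library compounds up to 110 uM for another 30 min; AlphaScreen beads added, 20 min dark incubation, luminescence read.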
# G9a inh-1 = G9a (human) methyltransferase inhibition; Potency, µM (series often up to 102 µM), most hits filed as inhibitors; 350,000 compounds, 8.8% hits; G9a H3K9 monomethylation, AlphaScreen, 2 h; also: nearly all actives have a fitted effect of over 75% in size
#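 Readings reflect AlphaScreen signal from monomethyl-H3K9 antibody detection. HMT at 20 nM; substrate b-H3K9 500 nM; cofactor SAM 20 uM; 2 h RT reaction; compounds tested as titrations in qHTS with 15 min preincubation.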
# G9a inh-2 = confirmation of human histone methyltransferase G9a inhibitors | AID 588344 | Potency, µM, most hits filed as inhibitors | 370 compounds, 89% hits | G9a H3K9 monomethylation, AlphaScreen, 2 h | shares compounds with JMJD2A Tudor inh; also: nearly all actives have a fitted effect of over 65% in size
# TbPYK confirm = confirmation of Trypanosoma brucei pyruvate kinase inhibitors. shares compounds with PLK1 PBD inh. recombinant TbPYK, Kinase-Glo ATP luminescence. Potency, µM (doses to about 76.9 µM), hits mostly inhibitors. 890 compounds, 67% hits. AID 720569; also: nearly all actives have a fitted effect of over 70% in size
# TbPYK orthogonal = inhibits T. brucei pyruvate kinase in orthogonal ADP-Glo assay. shares compounds with PLK1 PBD inh. 890 compounds, 62% hits. Potency, µM (top dose mostly 76.9 µM), actives largely listed as inhibitors. recombinant TbPYK, ADP-Glo luminescence, 60 min; also: nearly all actives have a fitted effect of over 75% in size
# Numbers stand for hits; . = inactive; ? = inconclusive; / = no result given; [ ] = dose if it differs, or a comment. Shown are actives, neighbours in structure and some others; about 12% of the full set was active somewhere. Calls follow the shape of the dose curve; as a rule, active = well fitted curve in the direction sought with a large enough effect; inconclusive = small, poorly fitted or top-dose-only effect, or another doubt; inactive = no such curve, though single readings can be large; an effect the other way counts as inactive or inconclusive.
SMILES,JMJD2A Tudor inh,PLK1 PBD inh,HP1b binding inh,Sfp inh,BAZ2B block,G9a inh-1,TbPYK confirm,TbPYK orthogonal,others
CN(C)C(=O)Oc1ccc(C(=O)c2ccccc2)cc1,.,.,.,.,.,.,/,/,
C=CCN1CC[C@@]23c4c5ccc(O)c4O[C@H]2/C(=N\N=C2/CC[C@@]4(O)[C@H]6Cc7ccc(O)c8c7[C@@]4(CCN6CC=C)[C@@H]2O8)CC[C@]3(O)[C@@H]1C5,/,/,/,.,/,/,/,/,
CN1CC(C(=O)c2ccc(Cl)cc2)C(c2ccc(Cl)cc2Cl)C1 (configuration not stated),.,.,.,?,.,?,/,/,
CC[C@H]1CN2CC[C@@H]1C[C@H]2[C@@H](O)c1ccnc2ccc(OC)cc12,/,/,/,.,/,.[21.5 µM],/,/,
Cc1cc(C)c(N)cc1C,.,.,.,/,.,.[0.501 µM],/,/,
O=C1NC(=O)C(=Cc2cccs2)C(=O)N1,.,2.7µM,.,/,/,/,14µM,32µM,
COc1ccc(OCC(=O)N2CCN(Cc3cccc(OC)c3OC)CC2)cc1,7.9µM,/,?,/,50µM,2µM,/,/,G9a inh-2=29
COC(=O)COc1ccc(/C=C2\C(=O)NC(=S)N(c3ccc(C)cc3)C2=O)cc1OC,?,8.4µM,.,40µM,.,11µM,?,?,
O=C1NC(=O)C(=Cc2cc3c(cc2[N+](=O)[O-])OCO3)C(=O)N1,.,13µM,.,.,.,7.9µM,8.9µM,?,
CCN1CCN(Cc2cc3c(cc2[N+](=O)[O-])OCO3)CC1,.,.,.,.,.,/,/,/,
CN(C)c1ccc(C=C2C(=O)NC(=O)NC2=O)cc1[N+](=O)[O-],.[11.4 µM],7.5µM,.,25µM,/,?,16µM,32µM,
O=C1NC(=O)N(c2cccc(Br)c2)C(=O)/C1=C/c1ccsc1,.,2.4µM,.,20µM,.,10µM,?,?,
O=C1NC(=O)C(=Cc2ccccc2[N+](=O)[O-])C(=O)N1,.,12µM,.,/,/,/,8.9µM,28µM,
O=C(N[C@@H]1CN2CCC1CC2)c1cc(Cl)cc2[nH]cnc12,/,/,/,.,/,/,/,/,
CC(C)c1ccc2c(c1O)CCC1C3=C(CC[C@]21C)C(=O)OC3 (some centres not stated),/,/,/,.,/,/,/,/,
O=C1NC(=O)C(=Cc2ccsc2)C(=O)N1,.,6.7µM,.,?,.,.,14µM,?,
CC(=O)n1cc(C=C2C(=O)NC(=O)NC2=O)c2ccccc21,?,4.2µM,.,22µM,.,10µM,22µM,35µM,
O=C1NC(=O)C(=Cc2ccc(-c3ccccc3[N+](=O)[O-])o2)C(=O)N1,?,1.3µM,.,22µM,?,/,?,?,
COc1ccc(CN2CCN(C(=O)Cc3ccccc3)CC2)cc1OC,/,.,/,/,/,/,/,/,
Cc1ccc(N2C(=O)NC(=O)/C(=C\c3cccn3C(C)(C)C)C2=O)cc1,.,?,.,.,.,?,/,/,
CC[C@]1(c2cccc(O)c2)CCCCN(C)C1,/,/,/,.,/,.[21.5 µM],/,/,
O=C1NC(=O)N(c2ccccc2)C(=O)/C1=C\C=C\c1ccccc1,.,1.2µM,?,16µM,.,/,13µM,?,
O=C1NC(=O)C(=Cc2ccc(SC3CCCCC3)o2)C(=O)N1,?,0.6µM,50µM,28µM,45µM,11µM,28µM,40µM,
COC(=O)Cn1cc(C=C2C(=O)N(C)C(=O)N(C)C2=O)c2ccccc21,.,?,.,.,.,/,/,/,
O=C1NC(=O)N(c2ccc(F)cc2)C(=O)/C1=C/c1ccsc1,.,6.7µM,.,?,.,14µM,?,.,
SMILES,JMJD2A Tudor inh,PLK1 PBD inh,HP1b binding inh,Sfp inh,BAZ2B block,G9a inh-1,TbPYK confirm,TbPYK orthogonal,others
Cc1cc(C)n2nc(SC(C)C(=O)N3CCC4(CC3)OCCO4)nc2n1 (configuration not stated),.,.,.,.,.,.,.,.,
COc1ccc(CCNCc2ccncc2)cc1OC,11µM,.,?,45µM,50µM,2.5µM,/,/,G9a inh-2=45
COc1cc(/C=C2\C(=O)NC(=O)N(c3ccccc3)C2=O)cc(OC)c1OC,.,13µM,.,?,.,?,?,?,
Oc1ccc2c3c1OC1C(O)CC[C@]4(O)C(C2)N(CC2CCC2)CC[C@]314 (some centres not stated),/,/,/,.,/,.[2.33 µM],/,/,
CN(C)c1ccc(C=C2C(=O)NC(=S)NC2=O)cc1[N+](=O)[O-],35µM,3.8µM,?,.,?,7.1µM,4.5µM,14µM,
CCN1C[C@]2(C)CC[C@H](O)[C@@]34[C@@H]5C[C@@H]6[C@@H](OC)C[C@@](O)(C5[C@H]6O)[C@@H](C[C@@H]23)[C@@H]14,/,/,/,/,/,.[12.7 µM],/,/,
CNC1[C@@H](O)C(OC2C(N)C[C@H](N)[C@@H](O[C@@H]3OC(C(C)O)C(O)C(O)C3N)C2O)OC[C@]1(C)O (some centres not stated),/,/,/,.,/,?,/,/,
O=C1NC(=O)C(=Cc2csc3ccccc23)C(=O)N1,.,2.1µM,.,18µM,?,8.9µM,16µM,32µM,
CCOC(=O)c1c(C)n(Cc2ccc3c(c2)OCO3)c2ccc(O)cc12,.,.,.,.,?,?,/,/,
Cc1cccc(N2C(=O)NC(=O)/C(=C/c3cc4c(cc3[N+](=O)[O-])OCO4)C2=O)c1,79µM,5.3µM,?,35µM,.,8.9µM,20µM,?,
CCOc1ccccc1NC(=O)c1sc2nc3c(cc2c1N)CN(Cc1ccccc1)CC3,.,/,.,/,.,?,/,/,
COc1cc(/C=C2/C(=O)NC(=O)N(c3ccc(C)cc3)C2=O)cc(OC)c1OC,.,12µM,.,50µM,.,.[12.7 µM],?,?,
NCCCNCCCCNCCCNC(=O)Cc1ccc(O)cc1,/,/,/,.,/,.[12.7 µM],/,/,
Cc1ccc(N2C(=O)NC(=O)/C(=C/c3ccoc3)C2=O)cc1,10µM,2.7µM,10µM,25µM,7.9µM,/,?,.,
O=C1NCN(c2ccccc2)C12CCN(C[C@H]1COc3ccccc3O1)CC2,/,/,/,.,/,/,/,/,
COc1ccc(CNCCc2ccc(Cl)cc2Cl)cc1,.,.,.,.,.,.,/,/,
O=C1NC(=O)C(=Cc2ccc(-c3cc(Cl)ccc3[N+](=O)[O-])o2)C(=O)N1,25µM,1.5µM,?,.,45µM,4µM,7.1µM,1.1µM,
COC(=O)[C@@H]1[C@@H]2C[C@H]3c4[nH]c5cc(OC)ccc5c4CCN3C[C@@H]2C[C@H](OC(=O)/C=C\c2cc(OC)c(OC)c(OC)c2)[C@H]1OC,/,/,/,.,/,?,/,/,
CCOC(=O)CSCCOc1ccc(C=C2C(=O)NC(=O)NC2=O)cc1OC,.,8.4µM,.,.,?,22µM,16µM,?,
